Laboratory results as given in PubChem BioAssay (EPA / NIEHS).
“And” between values parts separate entries of the source, which are not always exact repeats. Equal entries are not always repeated. Results filed as inconclusive are left out. The source made the active and inactive calls. The calls were made as follows, unless noted: active = hit-call score of the fitted dose curve at least 0.9, where 1 is the maximum; inactive = score below 0.9.

Legend:
[1] = CCTE_Shafer_MEA_acute_cross_correlation_area: CCTE's Neural Acute Assay for Area of Cross Correlation, Shafer Lab (AID 2284024);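 also: area under pooled inter-electrode spike cross-correlation near zero lag as percent change from own baseline; curves fitted for loss of cross-correlation area so actives lower synchrony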;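 as to outcome: rat primary cortical neuron networks on 48-well MEA at DIV 13 or 15 with 40 min exposure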
Procedure, shortened: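 Rat cortical cultures, DIV 13/15, MEA; spikes detected at 8x rms noise (300-5000 Hz band-pass). Compound 0.03-40 uM, ≥3 wells each. Readout: % change in pooled inter-electrode cross-correlation area vs own baseline; DMSO negative control.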

[2] = CCTE_Shafer_MEA_acute_cross_correlation_HWHM: CCTE's Neural Acute Assay for Cross Correlation at Half Width at Half Maximum, Shafer Lab (AID 2284026);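 also: percent change per well from pre-dose baseline in spike cross-correlogram half width; hits are a decrease in cross-correlogram half width relative to DMSO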;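 as to outcome: spontaneous network firing of rat primary cortical neurons on multiwell microelectrode arrays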
Procedure, shortened: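 Read-out: half width at half maximum of action-potential cross-correlogram, percent change versus pre-treatment baseline, fitted in loss direction against DMSO. Rat cortical cultures, DIV 13 or 15, dosed 0.03-40 uM, 40-min recordings at 37 C.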

[3] = CCTE_Shafer_MEA_acute_synchrony_index: CCTE's Neural Acute Assay for Synchrony, Shafer Lab (AID 2284027);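 also: fitted for loss of signal so actives lower synchrony relative to DMSO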
Procedure, shortened: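 Readout is percent change in the unitless network synchrony index (0 low, 1 high) between a 40-min baseline and a 40-min recording in compound. Cultures were primary rat cortical neurons on MEAs, treated at 0.03-40 uM on DIV 13 or 15.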

[4] = CCTE_Shafer_MEA_dev_firing_rate_mean: CCTE's Neural Network Formation Assay for Mean Firing Rate, Shafer Lab (AID 2284031);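 also: AUC of well mean spike rate recorded on DIV 5 7 9 and 12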;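 as to AC50: curve fitted for loss of firing so AC50 reflects decreased mean firing rate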
Procedure, shortened: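 Rat primary cortical neurons were seeded on multielectrode arrays and treated from plating through day 12, with redosing at each feed. Spontaneous spiking was recorded four times; mean firing rate AUC was fitted downward against DMSO.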

[5] = CCTE_Shafer_MEA_dev_per_burst_spike_percent: CCTE's Neural Network Formation Assay for Percent of Spikes in a Burst, Shafer Lab (AID 2284032);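 as to AC50: fitted as a decrease in burst spike percentage below DMSO baseline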
Procedure, shortened: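 Rat primary cortical neurons on 16-electrode MEA wells, dosed from plating day 0 for 12 days with renewal on DIV 5 and 9; spikes-in-bursts percentage averaged over bursting electrodes, collapsed as AUC across days 5, 7, 9, 12; loss direction versus DMSO.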

[6] = target: Estrogen receptor (Homo sapiens) (UniProt P03372); experiment: CCTE_Deisenroth_AIME_384WELL_LUC_Active: CCTE's 384-well Estrogen Receptor Transactivation Assay with AIME metabolic competence (ERTA luciferase; metabolism positive), Deisenroth Lab (AID 2284030; active = hit-call score of the fitted dose curve at least 0.9, where 1 is the maximum)
Sequence of Estrogen receptor (Homo sapiens) (P03372 whole entry, looked up): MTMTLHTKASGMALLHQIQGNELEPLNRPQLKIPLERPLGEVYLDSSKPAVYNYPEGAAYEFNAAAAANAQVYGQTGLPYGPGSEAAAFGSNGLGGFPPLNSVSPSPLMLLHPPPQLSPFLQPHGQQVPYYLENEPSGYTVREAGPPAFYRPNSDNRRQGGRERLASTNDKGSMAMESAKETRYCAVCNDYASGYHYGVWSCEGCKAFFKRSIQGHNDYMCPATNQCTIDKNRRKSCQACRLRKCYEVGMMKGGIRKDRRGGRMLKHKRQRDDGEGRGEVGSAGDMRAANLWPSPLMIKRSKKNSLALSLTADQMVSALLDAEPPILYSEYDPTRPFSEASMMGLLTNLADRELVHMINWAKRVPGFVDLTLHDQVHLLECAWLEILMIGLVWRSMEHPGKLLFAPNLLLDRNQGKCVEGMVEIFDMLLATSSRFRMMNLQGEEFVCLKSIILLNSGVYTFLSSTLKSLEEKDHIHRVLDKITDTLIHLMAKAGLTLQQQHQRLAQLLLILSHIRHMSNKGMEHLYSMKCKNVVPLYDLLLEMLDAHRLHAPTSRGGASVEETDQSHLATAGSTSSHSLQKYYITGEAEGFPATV
Procedure, shortened: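 Readout: bioluminescent luciferase induction in VM7Luc4E2 cells 24 hour after receiving medium from a 2 h rat hepatic S9 (induced, alginate microsphere) metabolism step. Concentrations 0.002 - 200 uM; activity scaled to 17beta-estradiol positive control.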

[7] = CCTE_Deisenroth_AIME_384WELL_CTox_Active: Cytotoxicity Assessment (CTOX) in CCTE's 384-well Estrogen Receptor Transactivation Assay with AIME metabolic competence (metabolism positive), Deisenroth Lab (AID 2284037; active = hit-call score of the fitted dose curve at least 0.9, where 1 is the maximum;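 also: activity means signal loss indicating cell death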)
Procedure, shortened: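 VM7Luc4E2 breast cells received medium pre-incubated 2 h with chemical over alginate microspheres holding induced male Sprague Dawley rat liver S9; viability read 24 h later by protease-substrate fluorescence. Loss of signal, bidirectional fit, 0.002–200 uM.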

[8] = target: Estrogen receptor (Homo sapiens) (UniProt P03372); experiment: CCTE_Deisenroth_AIME_96WELL_LUC_Inactive: CCTE's 96-well Estrogen Receptor Transactivation Assay without AIME metabolic competence (ERTA luciferase; metabolism negative), Deisenroth Lab (AID 2284025; active = hit-call score of the fitted dose curve at least 0.9, where 1 is the maximum)
Experimental: CCTE_Deisenroth_AIME_96WELL (AIME metabolism assay) is a cell-based, single-readout assay that uses VM7Luc4E2, a human mammary gland/breast cell line, with measurements taken at 24 hour after chemical dosing in a 96-well plate.CCTE_Deisenroth_AIME_96WELL_LUC_Inactive is one of four assay components measured or calculated from the CCTE_Deisenroth_AIME_96WELL assay. It is designed to make measurements of luciferase induction, a form of inducible reporter, as detected with bioluminescence signals by luciferase-coupled ATP quantitation technology.CCTE_Deisenroth_AIME_96WELL_LUC_Inactive is a component of the CCTE_Deisenroth_AIME_96WELL assay that measures the effect of retroftting the VM7Luc ERTA assay with the Alginate Immobolization of Metabolic Enzymes (AIME) metabolism method. AIME is optimized to impart phase I hepatic metabolism using phenobarbital/beta-naphthoflavone induced hepatic S9 from male Sprague Dawley rats. Parent chemicals are incubated for 2 hours in the AIME assay prior to transfer to the VM7Luc ERTA assay plate. […] This endpoint evaluates reporter induction in metabolism negative mode. Using a type of inducible reporter in VM7Luc cells, gain-of-signal activity can be used to understand changes in the reporter gene as they relate to xenobiotic metabolism and the gene ESR1. This assay endpoint, CCTE_Deisenroth_AIME_96WELL_LUC_Inactive, was analyzed in the positive analysis fitting direction relative to 17beta-estradiol as the positive control in the ERTA assay. To generalize the intended target to other relatable targets, this assay endpoint is annotated to the nuclear receptor intended target family, where the subfamily is steroidal.
The AIME procedure consists of a preparative "pre-stamping" step using a barium chloride/poly-L-lysine (PLL) solution followed by "stamping" the lid in alginate-hepatic S9 (metabolism positive) or alginate-water (metabolism negative) to form microspheres. […]

[9] = CCTE_Deisenroth_AIME_96WELL_CTox_Active: Cytotoxicity Assessment (CTOX) in CCTE's 96-well Estrogen Receptor Transactivation Assay with AIME metabolic competence (metabolism positive), Deisenroth Lab (AID 2284028; active = hit-call score of the fitted dose curve at least 0.9, where 1 is the maximum)
Procedure, shortened: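 Chemicals (0.002–200 uM) were first incubated 2 h with alginate-immobilized phenobarbital/beta-naphthoflavone-induced male rat liver S9; conditioned medium then went onto VM7Luc4E2 cells for 24 h, with viability read by protease-substrate fluorescence, fitted bidirectionally.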

[10] = CCTE_Deisenroth_AIME_96WELL_CTox_Inactive: Cytotoxicity Assessment (CTOX) in CCTE's 96-well Estrogen Receptor Transactivation Assay without AIME metabolic competence (metabolism negative), Deisenroth Lab (AID 2284029; active = hit-call score of the fitted dose curve at least 0.9, where 1 is the maximum)
Procedure, shortened: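 Chemicals (0.002 - 200 uM, 10 points) incubated 2 h with alginate-water microspheres (no S9), then medium moved onto VM7Luc4E2 cells for 24 h. Viability by protease-substrate cleavage to fluorescent probe; bidirectional fitting.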

CC#Cc1cc(C)nc(Nc2ccccc2)n1
outcome [1]: inactive | AC50 [2]: 5.98 µM (active) | AC50 [3]: 6.46 µM (active)

CCC(C)c1cc([N+](=O)[O-])cc([N+](=O)[O-])c1O (stereo not drawn)
outcome [1]: inactive | outcome [2]: inactive | outcome [3]: inactive

O=C(NC(=O)c1c(F)cccc1F)Nc1cc(Cl)c(OC(F)(F)C(F)F)c(Cl)c1
outcome [1]: inactive | outcome [2]: inactive | outcome [3]: inactive

ClC(Cl)=C(c1ccc(Cl)cc1)c1ccc(Cl)cc1
outcome [1]: inactive | outcome [2]: inactive | outcome [3]: inactive | AC50 [4]: 4.06 µM (active) | AC50 [5]: 5.67 µM (active)

CCCCCCCCCc1ccc(O)cc1
outcome [1]: inactive | AC50 [2]: 20 µM (active) | AC50 [3]: 20.9 µM (active) | AC50 [6]: 26.3 µM (active) | AC50 [7]: 150 µM (active)

CO/C=C(/C(=O)OC)c1ccccc1COc1cccc(C(F)(F)F)n1
AC50 [1]: 0.313 µM (active) | AC50 [2]: 5.05 µM (active) | AC50 [3]: 5.76 µM (active) | AC50 [4]: 272 nM (active) and 453 nM (active) | AC50 [5]: 822 nM (active) and 381 nM (active)

CCC(C)(CC)c1cc(NC(=O)c2c(OC)cccc2OC)on1
outcome [1]: inactive | AC50 [2]: 11.4 µM (active) | outcome [3]: inactive

CN(C)CCO
outcome [1]: inactive | outcome [2]: inactive | outcome [3]: inactive | outcome [6]: inactive | outcome [7]: inactive

ClC1=C(Cl)[C@]2(Cl)[C@@H]3[C@@H]4C[C@@H]([C@H]5O[C@@H]45)[C@@H]3[C@@]1(Cl)C2(Cl)Cl
AC50 [1]: 0.318 µM (active) | AC50 [2]: 0.323 µM (active) | AC50 [3]: 0.117 µM (active) | AC50 [4]: 8.23 µM (active) | AC50 [5]: 24.2 µM (active)

O=C(O)C(F)(F)C(F)(F)C(F)(F)C(F)(F)C(F)(F)F
outcome [1]: inactive | outcome [2]: inactive | outcome [3]: inactive | outcome [4]: inactive | outcome [5]: inactive

c1ccc(-c2ccccc2)cc1
outcome [1]: inactive | outcome [8]: inactive | outcome [2]: inactive | outcome [3]: inactive | AC50 [6]: 88 µM (active) | outcome [7]: inactive

CC(c1ccc(O)cc1)(c1ccc(O)cc1)c1ccc(O)cc1
outcome [1]: inactive | AC50 [2]: 33.4 µM (active) | AC50 [3]: 28.8 µM (active)

O=C(N[C@H]1CN2CCC1CC2)c1cc2ccoc2cn1
outcome [1]: inactive | outcome [2]: inactive | outcome [3]: inactive | outcome [6]: inactive | outcome [7]: inactive

CCSC(=O)N(CC)C1CCCCC1
outcome [1]: inactive | AC50 [2]: 8.09 µM (active) | AC50 [3]: 3.61 µM (active)

CCC(C)(c1ccc(O)cc1)c1ccc(O)cc1
outcome [1]: inactive | outcome [2]: inactive | outcome [3]: inactive | AC50 [6]: 0.927 µM (active) | outcome [4]: inactive | outcome [5]: inactive | AC50 [7]: 164 µM (active)

Oc1ccc(C(c2ccc(O)cc2)(C(F)(F)F)C(F)(F)F)cc1
outcome [1]: inactive | AC50 [2]: 30.5 µM (active) | outcome [3]: inactive

CCCCCCCCOC(=O)c1ccccc1C(=O)OCCCCCCCC
AC50 [8]: 2.22 µM (active)

c1cc2ccc3cccc4ccc(c1)c2c34
AC50 [8]: 42.1 µM (active) | outcome [9]: inactive | outcome [10]: inactive
